# An excerpt weighted towards active compounds, which were near 11% of everything screened.
# AMA1-RON2 inh – inhibitors of Plasmodium falciparum AMA1-RON2 interaction; AlphaScreen AMA1-biotinylated RON2 peptide binding; Potency, µM (series often up to 58.2 µM), most hits filed as inhibitors; 360,000 tested, 0.2% active; further: nearly all actives have a fitted effect of over 45% in size
#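 AMA1 (3D7) with his tag at 25 nM final met compounds first, then biotinylated RON2 peptide at 25 nM; detection used donor plus acceptor beads, 10 µg/mL apiece, read by AlphaScreen after 30 min at room temperature.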
# Pf growth 96h – P. falciparum growth inhibition at 96 hours. P. falciparum luciferase reporter growth, 96 h. Potency, µM (top dose mostly 28.7 µM), actives largely listed as inhibitors. 320,000 tested, 6.9% active
#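 Luminescence readout: decreased luciferase signal marks inhibited growth of reporter-expressing P. falciparum in infected red cells (2% hematocrit, 0.05% parasitemia final), exposed to compound two generations (96 h, 37 C, 5% CO2).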
# AmpC inh no detg – AmpC beta-lactamase inhibition without detergent; AmpC nitrocefin hydrolysis, absorbance 480 nm, 0.0001% Triton; Potency, µM (series often up to 57.1 µM), hits mostly inhibitors; 330,000 tested, 0.52% active; AID 485341; further: nearly all actives have a fitted effect of over 20% in size
# Target sequence (P00811 whole entry, looked up): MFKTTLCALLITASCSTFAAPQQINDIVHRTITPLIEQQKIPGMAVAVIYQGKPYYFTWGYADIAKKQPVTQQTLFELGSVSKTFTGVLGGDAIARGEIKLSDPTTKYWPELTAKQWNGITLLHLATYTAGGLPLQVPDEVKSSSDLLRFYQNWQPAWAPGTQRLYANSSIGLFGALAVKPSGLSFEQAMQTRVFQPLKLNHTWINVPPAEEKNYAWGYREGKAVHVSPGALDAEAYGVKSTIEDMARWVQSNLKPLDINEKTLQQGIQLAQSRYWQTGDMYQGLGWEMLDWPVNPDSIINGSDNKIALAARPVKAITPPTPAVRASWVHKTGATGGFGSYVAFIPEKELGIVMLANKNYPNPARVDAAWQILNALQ
#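 20 mM phosphate pH 7.0 + 0.01% (detergent screen) or 0.0001% Triton X-100; 5.3 nM AmpC reagent; cpd preinc 15 min RT; nitrocefin (800 uM stock) to start; A480 q20 s × 4 min; Activity was normalised to no-enzyme and no-compound control wells.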
# HCV inhibitor – blocks hepatitis C virus. Potency, µM (doses to about 41.8 µM), actives largely listed as inhibitors. 340,000 tested, 3.4% active. AID 651820. Huh7.5.1 HCVcc-Cre infection, luciferase reporter, 44 h
#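 1,000 cells/well; 4 h culture; + compound; + HCVcc-Cre (~0.5 moi); 44 h; luciferase substrate, RT 15 min; read 15 sec.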
# Pf growth 48h – P. falciparum growth inhibition at 48 hours (one generation). P. falciparum luciferase growth in erythrocytes, 48 h. Potency, µM (titrated, usually from 28.7 µM), hits mostly inhibitors. 310,000 tested, 5.9% active
#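 Parasite viability was followed by luminescence of a genomically integrated firefly luciferase. Cultures held 0.1% parasitemia at 2% hematocrit (final), incubated under 5% CO2 at 37 C.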
# AmpC detergent – blocks E. coli AmpC beta-lactamase in detergent assay; AmpC hydrolysis of nitrocefin, absorbance 480 nm, 0.01% Triton; Potency, µM (doses to about 114 µM), actives largely listed as inhibitors; 370,000 tested, 0.041% active; AID 485294; further: nearly all actives have a fitted effect of over 25% in size
#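 20 mM phosphate pH 7.0 + 0.01% (detergent screen) or 0.0001% Triton X-100; 5.3 nM AmpC reagent; cpd preinc 15 min RT; nitrocefin (800 uM stock) to start; A480 q20 s × 4 min; Activity was normalised to no-enzyme and no-compound control wells.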
# Hits are given with their value; 0 = inactive; ? = inconclusive; - = no result shown; ! = not confirmed by another sample; [ ] = remark or other dose. The call rests on the fitted dose curve; in most records, active means well fitted curve in the direction sought with a large enough effect; inconclusive means small, poorly fitted or top-dose-only effect, or another doubt; inactive means no such curve, though single readings can be large; an effect the other way counts as inactive or inconclusive.
SMILES,AMA1-RON2 inh,Pf growth 96h,AmpC inh no detg,HCV inhibitor,Pf growth 48h,AmpC detergent
Cc1c2ccccc2cc[n+]1CCCS(=O)(=O)[O-],?,?,0,0,?,?
Cc1cc(=O)oc2cc(OCC(=O)N3CC(=O)Nc4ccccc43)c(Cl)cc12,0,?,0,0,13µM,0
COc1ccc2[nH]c3c(N4CCC(O)(c5cccc(C(F)(F)F)c5)CC4)ncnc3c2c1,0,2.3µM,0,6.3µM,15µM,0
CS(=O)(=O)c1nc(S(=O)(=O)c2ccc(Cl)cc2)c(N2CCC(C(N)=O)CC2)s1,0,?,0,0,?,0
CCCCc1ccc(NC(=O)N2CCN(c3cc(C)nc4ccccc34)CC2)c(C)c1,0,?,0,6.3µM,?,0
c1ccc(-c2cn(C[C@H]3CC[C@@H]([C@@H]4CC[C@H](Cn5cc(-c6ccccc6)nn5)O4)O3)nn2)cc1,0,?,0,0,?,0
CCOc1ccccc1CNCc1c(C(=O)O)c(C)n(Cc2ccc(Cl)cc2)c1C,-,-,-,-,-,0
Cc1csc(NC(=O)CSc2nnc(CCNC(=O)c3cccs3)n2C)n1,0,?,0,0,?,?
COc1ccc(CNC(=O)Cn2c(=O)n3nc(-c4cccc(F)c4)nc3c3ccccc32)cc1OC,-,-,-,-,-,0
COc1ccc(CNC(=O)c2ccc3c(c2)CCN3S(=O)(=O)c2ccc(Cl)cc2)cc1,-,-,-,-,-,0
COc1cccc(NC(=O)CSc2nnc(Cc3cccn3C)n2-c2ccc(F)cc2)c1,0,4.15µM,0,0,?,?
O=C1Oc2ccccc2C(=O)C1C(CC(O)c1ccc(-c2ccc(Br)cc2)cc1)c1ccccc1 (centres undefined),-,0,-,-,0,-
CCn1c(SCC(=O)Nc2ccccc2)nc2c1c(=O)n(C)c(=O)n2C,0,12µM,0,0,0,0
CN1CCc2cccc3c2[C@@H]1Cc1ccc(O)c(O)c1-3,?,2.6µM,0,0[8.37 µM],2.6µM,0
CCNc1nn2ccccc2c1/C=C(\C#N)C(=O)OCC,0,0,0,10µM,0,0
O=C(Nc1ccon1)c1cc2c(s1)CCCCCC2,0,-,0,?,3.7µM,0
Cc1ccc(-c2c[n+]3c(n2-c2ccccc2)CCC3)cc1,0,0.15µM,0,?,1.5µM,0
COc1ccc(-c2nc(C(=O)NCC3CCCO3)cc3c2[nH]c2ccccc23)cc1 (centres undefined),0,7.4µM,?,3.5µM,5.2µM,0
CCCCN(CCCNC(=O)c1cc(Nc2ccc(OC)c(OC)c2)nc2ccccc12)Cc1ccccc1,-,-,-,-,-,0
CCc1ccc(NC(=O)C2=CC(c3ccc(OC)c(OC)c3)=NS(=O)(=O)N2C)cc1,0,0,0,5.62µM,0,0
Nc1c(C(=O)Nc2cccc(F)c2)nnn1-c1cccc(C(F)(F)F)c1,0,?,0,?,0,0
CCc1ccccc1NC(=O)Cn1c(=O)oc2ccccc21,-,-,-,-,-,0
Cc1ccc(-n2sc3ccccc3c2=O)cc1S(=O)(=O)N1CCCCC1,0,4.1µM,0,?,2.6µM,0
COC(=O)c1ccccc1NC(=O)Cn1cnc2sc(C)c(S(=O)(=O)N3CCC(C)CC3)c2c1=O,-,-,-,-,-,0
CCOc1ccc(-c2c(C)n(-c3ccc(OCC)cc3)c3[n+]2CCCCC3)cc1,0,?,0,2.5µM,0.41µM,0
SMILES,AMA1-RON2 inh,Pf growth 96h,AmpC inh no detg,HCV inhibitor,Pf growth 48h,AmpC detergent
CN(C(=O)CSc1nnc(Nc2ccccc2)s1)c1c(N)n(Cc2ccccc2)c(=O)[nH]c1=O,0,-,0,0,0,0
O=c1[nH]c(CSc2cccc[n+]2[O-])nc2ccccc12,0,?,0,0,13µM,0
Cc1ccc(-n2c(=S)[nH]c3c(oc4ccccc43)c2=O)cc1C,0[11.6 µM],0,0,0,0,0
Cc1ccc(NC(=O)Cn2c(=O)ccc3cc(S(=O)(=O)N4CCCC4)ccc32)cc1N(C)C,-,-,-,-,-,0
O=C(Nc1nc(-c2ccco2)c(-c2ccco2)s1)c1c(F)cccc1Cl,0,0,0,14µM,0,0
COc1cccc(C(=O)Nc2ccc(-c3nc4ccccc4o3)c(O)c2)c1,0,0,3.98µM,?,?,0
COc1ccccc1N1CCN(C(=O)c2cc3c(=O)n(Cc4cccnc4)ccc3nc2C)CC1,-,-,-,-,-,0
CC(C)(CN1CCC(Cc2ccccc2)CC1)NS(=O)(=O)c1ccccc1,0,0,0,0,12µM,0
COCc1cc(C)n(CC(=O)Nc2ccc(NC(C)=O)cc2)c(=O)c1C#N,-,-,-,-,-,0
CCN(C(=O)C1CCN(c2nc(-c3ccc(OC)cc3)no2)CC1)c1ccccc1,0,?,0,10µM,?,0
CN1CCC(N(C)c2nc(-c3ccc([N+](=O)[O-])cc3)nc3ccccc23)CC1,?,1.5µM,0,4.5µM,?,0
CC(C)CN1C(=O)NC(NC(=O)c2cccs2)(C(F)(F)F)C1=O (centres undefined),0,0,0,0,2.33µM,0
CCN(CC)c1ccc(S(=O)(=O)N2CCOCC2)cc1NC(=O)CN1CCN(Cc2ccccc2)CC1,0,10µM,0,?,?,0
Cc1ccccc1C(=O)N1CC(=O)Nc2ccc(Cl)cc2C1c1ccccc1 (centres undefined),-,-,-,-,-,0
Cc1ccccc1NC(=O)CSc1ccc(-c2ccc(-n3cccn3)cc2)nn1,0,0,0,0,0,?
CCCCc1ccc(Nc2cc(C)nc(-n3nc(C)cc3C)n2)cc1,-,-,-,-,-,0
